In PubChem BioAssay AID588432 (Broad Institute, 2011):
A number with no mark means an inactive call.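 The calls were made as follows: active = luciferase inhibitors whose fitted dose curve gives a half-maximal potency within ten times the top tested dose; inconclusive = flat curve with 30 to 70% inhibition, or a poor fit; inactive = the rest.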

Test: ADP-Glo luciferase interference without Dyrk1A, dose response, artefact control for Dyrk1A inhibitor project, biochemical, luminescence, cherry-pick, set 04 (AID 588432)
Conditions: ADP-Glo luminescence without kinase, luciferase artifact; series mostly up to 12 µM; activity change, negative = inhibition: at the top concentration

| SMILES | activity change, negative = inhibition [%] |
| --- | --- |
| CCOC(=O)c1ccc(-c2ccc3ncnc(N(C)Cc4sccc4C)c3c2)o1 | 3.89 |
| Clc1ccccc1-c1ccc2ncnc(NCc3ccc4c(c3)OCO4)c2c1 | -4.77 |
| Clc1ccc(CNc2ccnc(-c3ccc4[nH]ncc4c3)n2)cc1Cl | -2.95 |
| c1cncc(CNc2nccc(-c3ccc4[nH]ncc4c3)n2)c1 | -1.45 |
| c1nc(NCC2CCCOC2)c2cc(-c3ccc4c(c3)OCO4)ccc2n1 (stereo not drawn) | -4.69 |
| FC(F)(F)c1cc(Br)cc(Nc2nccc(-c3ccc4c(c3)OCO4)n2)c1 | 0.301 |
| Cc1c(-c2ccnc(NCc3ccc(Cl)cc3)n2)sc(=O)n1C | 3.38 |
| Cc1nc(CN(C)c2ncnc3ccc(-c4ccc5c(c4)OCO5)cc23)cs1 | 4.71 |
| c1cncc(CNc2cc(-c3ccc4c(c3)OCO4)ncn2)c1 | -0.561 |
| Cc1noc(CN(C)c2ncnc3ccc(-c4ccc5c(c4)OCO5)cc23)n1 | -2.83 |
| CCN1/C(=C/C(C)=O)Sc2ccc(OC)cc21 | -1.71 |
| Clc1cc(Cl)cc(CNc2cc(-c3ccc4c(c3)OCO4)ncn2)c1 | 1.87 |
| c1csc(CNc2ncnc3ccc(-c4ccoc4)cc23)c1 | 0.227 |
| Clc1ccc(Nc2nccc(-c3ccc4c(c3)OCO4)n2)cc1 | 6.82 |
| Clc1cccc(-c2ccc3ncnc(NCc4ccc5c(c4)OCO5)c3c2)c1 | 5.1 |
| Cn1ccc2cc(-c3ccc4ncnc(NCc5ccc6c(c5)OCO6)c4c3)ccc21 | 3.02 |
| Clc1ccc(CNc2nccc(-c3ccc4[nH]ncc4c3)n2)cc1Cl | -1.76 |
| CN(Cc1nccs1)c1ncnc2ccc(-c3ccc4c(c3)OCO4)cc12 | 3.29 |
